This passage reports NP40-soluble protein abundance results from the supplement of paper PMC6411743.

Compound in this assay: Nc1ncnc2c1ncn2[C@@H]1O[C@H](COP(=O)(O)OP(=O)(O)NP(=O)(O)O)[C@@H](O)[C@H]1O [adenylyl imidodiphosphate]
In words: NP40-soluble protein abundance relative to vehicle (solubility fold change) (ratio); higher = more soluble protein in presence of AMP-PNP. In short, it runs like this:
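Crude Jurkat lysate, prepared by Dounce homogenisation, was exposed to eight concentrations from 0.1 to 10 mM for 10 min at room temperature and then 3 min at 37 °C. Solubilisation used 0.8% NP40 with benzonase for 60 min at 4 °C, followed by ultracentrifugation and TMT labelling of the supernatant for LC-MS/MS. After vsn normalisation of intensities, each value is the fold change against the detergent-processed vehicle within each replicate, across three independent experiments.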

± gives the standard deviation of the averaged measurements. Of roughly 6,200 targets only a part is listed; those with the largest changes were picked by preference.

UniProt O95363, sequence (O95363 whole entry): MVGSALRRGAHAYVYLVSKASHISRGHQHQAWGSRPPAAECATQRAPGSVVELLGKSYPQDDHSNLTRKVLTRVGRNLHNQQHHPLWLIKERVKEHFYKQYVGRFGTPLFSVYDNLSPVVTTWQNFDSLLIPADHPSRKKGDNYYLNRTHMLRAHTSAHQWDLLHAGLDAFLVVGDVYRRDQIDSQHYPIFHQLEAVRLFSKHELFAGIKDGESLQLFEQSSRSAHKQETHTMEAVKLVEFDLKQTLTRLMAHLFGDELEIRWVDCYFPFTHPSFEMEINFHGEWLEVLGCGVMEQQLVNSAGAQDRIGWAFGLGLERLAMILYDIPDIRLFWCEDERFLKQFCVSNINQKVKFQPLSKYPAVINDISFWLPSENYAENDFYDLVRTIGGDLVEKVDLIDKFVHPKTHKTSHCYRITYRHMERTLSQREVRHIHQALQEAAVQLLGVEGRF
UniProt P13984, sequence (P13984 whole entry): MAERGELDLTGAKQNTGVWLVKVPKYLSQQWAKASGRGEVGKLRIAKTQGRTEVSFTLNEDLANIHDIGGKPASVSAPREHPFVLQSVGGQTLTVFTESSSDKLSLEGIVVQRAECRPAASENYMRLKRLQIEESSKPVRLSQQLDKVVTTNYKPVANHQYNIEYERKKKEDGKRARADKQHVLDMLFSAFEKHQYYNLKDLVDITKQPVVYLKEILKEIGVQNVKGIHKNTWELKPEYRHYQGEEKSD
UniProt P07195, sequence (P07195 whole entry, looked up): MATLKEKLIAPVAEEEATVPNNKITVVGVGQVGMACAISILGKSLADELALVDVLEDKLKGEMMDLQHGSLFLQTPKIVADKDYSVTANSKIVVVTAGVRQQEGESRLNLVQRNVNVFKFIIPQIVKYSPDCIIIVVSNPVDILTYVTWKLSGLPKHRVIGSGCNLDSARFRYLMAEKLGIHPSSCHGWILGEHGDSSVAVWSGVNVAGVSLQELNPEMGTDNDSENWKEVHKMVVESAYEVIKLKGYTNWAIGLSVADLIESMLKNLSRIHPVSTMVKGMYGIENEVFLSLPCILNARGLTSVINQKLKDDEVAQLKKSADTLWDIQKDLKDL
UniProt Q02880, sequence (Q02880 whole entry): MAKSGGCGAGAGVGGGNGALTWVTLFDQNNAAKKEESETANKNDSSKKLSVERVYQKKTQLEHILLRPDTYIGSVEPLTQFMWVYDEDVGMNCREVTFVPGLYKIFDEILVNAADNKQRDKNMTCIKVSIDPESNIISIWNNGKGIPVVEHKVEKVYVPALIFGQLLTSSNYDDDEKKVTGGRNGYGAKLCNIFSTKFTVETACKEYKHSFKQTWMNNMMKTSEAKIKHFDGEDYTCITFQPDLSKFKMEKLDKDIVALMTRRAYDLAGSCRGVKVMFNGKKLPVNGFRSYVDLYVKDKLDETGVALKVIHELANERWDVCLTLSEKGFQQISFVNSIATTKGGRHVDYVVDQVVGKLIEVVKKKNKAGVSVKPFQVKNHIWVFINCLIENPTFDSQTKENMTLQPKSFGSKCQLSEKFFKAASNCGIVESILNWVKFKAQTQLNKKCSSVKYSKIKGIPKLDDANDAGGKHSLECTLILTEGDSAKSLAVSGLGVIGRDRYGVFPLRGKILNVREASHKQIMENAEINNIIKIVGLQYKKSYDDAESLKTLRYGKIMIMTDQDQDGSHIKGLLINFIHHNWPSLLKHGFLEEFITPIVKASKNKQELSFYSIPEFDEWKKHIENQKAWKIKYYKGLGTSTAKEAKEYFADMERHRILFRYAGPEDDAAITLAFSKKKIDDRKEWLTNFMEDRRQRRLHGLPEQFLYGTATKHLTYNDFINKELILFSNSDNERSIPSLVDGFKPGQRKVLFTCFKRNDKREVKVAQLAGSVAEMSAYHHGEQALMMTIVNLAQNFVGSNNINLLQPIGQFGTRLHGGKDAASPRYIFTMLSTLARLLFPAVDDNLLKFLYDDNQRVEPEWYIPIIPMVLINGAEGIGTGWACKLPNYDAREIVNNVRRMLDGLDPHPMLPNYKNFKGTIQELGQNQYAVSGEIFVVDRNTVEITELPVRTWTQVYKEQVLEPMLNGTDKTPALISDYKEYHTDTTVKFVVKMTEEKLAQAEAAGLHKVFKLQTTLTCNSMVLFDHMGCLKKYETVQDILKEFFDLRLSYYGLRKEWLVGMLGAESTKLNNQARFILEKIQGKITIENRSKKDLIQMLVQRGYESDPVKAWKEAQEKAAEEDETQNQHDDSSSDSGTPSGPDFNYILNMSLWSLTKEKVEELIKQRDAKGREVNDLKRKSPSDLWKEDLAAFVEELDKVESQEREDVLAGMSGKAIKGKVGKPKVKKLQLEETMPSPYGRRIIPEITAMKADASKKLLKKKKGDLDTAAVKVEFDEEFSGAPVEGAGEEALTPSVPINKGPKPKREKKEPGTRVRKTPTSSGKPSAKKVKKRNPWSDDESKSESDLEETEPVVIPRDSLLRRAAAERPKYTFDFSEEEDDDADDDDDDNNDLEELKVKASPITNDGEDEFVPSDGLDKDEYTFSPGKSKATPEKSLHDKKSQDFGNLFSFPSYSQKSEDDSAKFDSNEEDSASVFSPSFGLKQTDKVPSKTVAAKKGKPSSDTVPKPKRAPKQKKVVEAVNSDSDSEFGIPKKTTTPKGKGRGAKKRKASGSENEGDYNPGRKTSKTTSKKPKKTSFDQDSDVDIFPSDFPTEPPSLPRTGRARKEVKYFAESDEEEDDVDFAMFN
UniProt Q13217, sequence (Q13217 whole entry): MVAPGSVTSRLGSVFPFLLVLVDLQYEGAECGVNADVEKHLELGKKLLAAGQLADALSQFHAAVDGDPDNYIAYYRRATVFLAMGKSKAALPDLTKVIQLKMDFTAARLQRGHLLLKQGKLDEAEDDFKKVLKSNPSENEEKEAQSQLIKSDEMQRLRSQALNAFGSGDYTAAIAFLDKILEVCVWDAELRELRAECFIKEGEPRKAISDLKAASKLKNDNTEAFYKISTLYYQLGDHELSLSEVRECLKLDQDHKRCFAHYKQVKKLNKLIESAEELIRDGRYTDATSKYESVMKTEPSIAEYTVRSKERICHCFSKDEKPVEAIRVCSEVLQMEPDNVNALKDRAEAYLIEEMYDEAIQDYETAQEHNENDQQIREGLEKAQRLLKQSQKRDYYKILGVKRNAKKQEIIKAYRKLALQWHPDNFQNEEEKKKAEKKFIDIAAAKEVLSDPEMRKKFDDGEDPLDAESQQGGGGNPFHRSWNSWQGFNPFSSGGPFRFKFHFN
UniProt O76031, sequence (O76031 whole entry): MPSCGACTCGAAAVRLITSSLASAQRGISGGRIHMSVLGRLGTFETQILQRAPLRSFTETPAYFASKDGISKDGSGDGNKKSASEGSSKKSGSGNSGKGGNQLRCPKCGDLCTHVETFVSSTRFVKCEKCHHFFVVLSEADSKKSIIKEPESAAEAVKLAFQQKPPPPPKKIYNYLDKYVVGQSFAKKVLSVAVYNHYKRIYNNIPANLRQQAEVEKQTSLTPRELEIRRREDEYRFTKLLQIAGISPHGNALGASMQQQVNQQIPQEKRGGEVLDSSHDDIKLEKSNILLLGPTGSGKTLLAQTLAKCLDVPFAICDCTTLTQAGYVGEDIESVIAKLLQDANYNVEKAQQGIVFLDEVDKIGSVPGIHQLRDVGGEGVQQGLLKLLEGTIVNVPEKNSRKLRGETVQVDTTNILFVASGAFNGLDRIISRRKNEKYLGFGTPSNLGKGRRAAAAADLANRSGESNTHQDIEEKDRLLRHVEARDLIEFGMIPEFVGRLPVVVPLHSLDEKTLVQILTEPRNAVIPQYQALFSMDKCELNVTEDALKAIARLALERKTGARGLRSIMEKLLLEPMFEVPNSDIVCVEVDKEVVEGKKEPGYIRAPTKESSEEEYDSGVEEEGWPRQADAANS
UniProt P36405, sequence (P36405 whole entry): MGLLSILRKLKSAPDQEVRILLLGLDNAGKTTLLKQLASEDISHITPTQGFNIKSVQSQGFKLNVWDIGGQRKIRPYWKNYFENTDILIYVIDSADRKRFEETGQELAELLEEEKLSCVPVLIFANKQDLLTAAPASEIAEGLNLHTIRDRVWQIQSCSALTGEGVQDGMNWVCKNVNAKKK
UniProt P98082, sequence (P98082 whole entry): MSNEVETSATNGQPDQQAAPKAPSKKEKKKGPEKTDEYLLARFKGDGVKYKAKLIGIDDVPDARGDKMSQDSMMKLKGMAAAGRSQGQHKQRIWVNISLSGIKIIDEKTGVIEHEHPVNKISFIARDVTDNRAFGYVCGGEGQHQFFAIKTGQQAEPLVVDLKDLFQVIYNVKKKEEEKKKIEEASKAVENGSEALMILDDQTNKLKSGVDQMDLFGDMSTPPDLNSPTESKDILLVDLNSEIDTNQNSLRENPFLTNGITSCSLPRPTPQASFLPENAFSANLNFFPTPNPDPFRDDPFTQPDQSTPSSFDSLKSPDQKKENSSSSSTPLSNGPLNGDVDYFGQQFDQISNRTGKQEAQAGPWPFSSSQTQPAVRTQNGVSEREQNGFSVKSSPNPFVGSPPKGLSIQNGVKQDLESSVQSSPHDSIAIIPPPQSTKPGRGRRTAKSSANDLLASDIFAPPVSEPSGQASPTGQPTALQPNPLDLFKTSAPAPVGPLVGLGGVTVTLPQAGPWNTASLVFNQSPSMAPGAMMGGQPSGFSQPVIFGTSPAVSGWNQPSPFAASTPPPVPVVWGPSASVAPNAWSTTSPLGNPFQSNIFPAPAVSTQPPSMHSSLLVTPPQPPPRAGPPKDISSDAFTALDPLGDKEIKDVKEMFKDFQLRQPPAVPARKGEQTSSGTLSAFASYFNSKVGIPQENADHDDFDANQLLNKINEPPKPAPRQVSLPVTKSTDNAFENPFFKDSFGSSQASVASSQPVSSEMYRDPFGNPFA
UniProt O75368, sequence (O75368 whole entry): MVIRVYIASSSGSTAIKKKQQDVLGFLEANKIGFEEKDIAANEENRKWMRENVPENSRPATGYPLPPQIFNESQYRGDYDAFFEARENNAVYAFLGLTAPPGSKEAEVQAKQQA

For UniProt Q02880|Q02880-2, the NP40-soluble protein abundance is, setting by setting: (concentration: 1mM) 1.56 ± 0.036; (concentration: 2mM) 1.63 ± 0.041; (concentration: 4mM) 1.77 ± 0.12; (concentration: 6mM) 1.88 ± 0.19; (concentration: 8mM) 1.95 ± 0.18; (concentration: 10mM) 2.01 ± 0.25.
As for GTF2F2 (UniProt P13984), the NP40-soluble protein abundance reads like this: (concentration: 1mM) 1 ± 0.011; (concentration: 2mM) 1.06 ± 0.023; (concentration: 4mM) 1.04 ± 0.019; (concentration: 6mM) 1.07 ± 0.018; (concentration: 8mM) 1.07 ± 0.015; (concentration: 10mM) 1.103 ± 0.0083.
Consider UniProt P98082|P98082-2|P98082-3, for which the NP40-soluble protein abundance (concentration: 1mM) turned out to be 1.016 ± 0.0042; the NP40-soluble protein abundance (concentration: 2mM) stood at 1.03 ± 0.042; the NP40-soluble protein abundance (concentration: 4mM) was determined as 1.042 ± 0.0097; the NP40-soluble protein abundance (concentration: 6mM) turned out to be 1.016 ± 0.004; the NP40-soluble protein abundance (concentration: 8mM) is 1.017 ± 0.0048; the NP40-soluble protein abundance (concentration: 10mM) is 1.035 ± 0.0064.
For SH3BGRL (UniProt O75368), the NP40-soluble protein abundance was found to be 0.939 ± 0.027 (concentration: 1mM); 0.966 ± 0.028 (concentration: 2mM); 0.888 ± 0.013 (concentration: 4mM); 0.937 ± 0.031 (concentration: 6mM); 0.907 ± 0.015 (concentration: 8mM); 0.897 ± 0.033 (concentration: 10mM).
Consider SUB1 (UniProt P53999), for which the NP40-soluble protein abundance worked out at 0.923 ± 0.049 (concentration: 1mM); 1 ± 0.19 (concentration: 2mM); 0.916 ± 0.088 (concentration: 4mM); 1 ± 0.089 (concentration: 6mM); 0.997 ± 0.043 (concentration: 8mM); 1.02 ± 0.11 (concentration: 10mM).
For the target UniProt P36402-5, the NP40-soluble protein abundance came out at 0.952 ± 0.025 (concentration: 1mM); 0.984 ± 0.03 (concentration: 2mM); 0.924 ± 0.046 (concentration: 4mM); 0.876 ± 0.025 (concentration: 6mM); 0.8484 ± 0.0036 (concentration: 8mM); 0.837 ± 0.015 (concentration: 10mM).
As to UniProt P48047, the NP40-soluble protein abundance stood at 0.907 ± 0.042 (concentration: 1mM); 0.912 ± 0.041 (concentration: 2mM); 0.896 ± 0.051 (concentration: 4mM); 0.96 ± 0.087 (concentration: 6mM); 0.974 ± 0.045 (concentration: 8mM); 0.938 ± 0.1 (concentration: 10mM).
For the target PSMD2 (UniProt Q13200), the NP40-soluble protein abundance (concentration: 1mM) amounted to 0.891 ± 0.014; the NP40-soluble protein abundance (concentration: 2mM) was 0.849 ± 0.068; the NP40-soluble protein abundance (concentration: 4mM) turned out to be 0.854 ± 0.074; the NP40-soluble protein abundance (concentration: 6mM) was determined as 0.858 ± 0.087; the NP40-soluble protein abundance (concentration: 8mM) worked out at 0.851 ± 0.086; the NP40-soluble protein abundance (concentration: 10mM) was found to be 0.816 ± 0.12.
As for ARL3 (UniProt P36405), the NP40-soluble protein abundance (concentration: 1mM) came to 0.9899 ± 0.0033; the NP40-soluble protein abundance (concentration: 2mM) was found to be 0.945 ± 0.031; the NP40-soluble protein abundance (concentration: 4mM) came out at 0.995 ± 0.048; the NP40-soluble protein abundance (concentration: 6mM) is 0.988 ± 0.052; the NP40-soluble protein abundance (concentration: 8mM) is 1.03 ± 0.041; the NP40-soluble protein abundance (concentration: 10mM) amounted to 0.99 ± 0.042.
Consider FARS2 (UniProt O95363), for which the NP40-soluble protein abundance by setting is: (concentration: 1mM) 0.9733 ± 0.0048; (concentration: 2mM) 0.856 ± 0.13; (concentration: 4mM) 0.943 ± 0.01; (concentration: 6mM) 0.9111 ± 0.0032; (concentration: 8mM) 0.919 ± 0.033; (concentration: 10mM) 0.876 ± 0.029.
As for DNAJC3 (UniProt Q13217), the NP40-soluble protein abundance runs as follows: (concentration: 1mM) 0.978 ± 0.031; (concentration: 2mM) 0.9648 ± 0.0063; (concentration: 4mM) 0.973 ± 0.011; (concentration: 6mM) 1.01 ± 0.014; (concentration: 8mM) 0.985 ± 0.021; (concentration: 10mM) 0.999 ± 0.022.
Take UniProt P62701: the NP40-soluble protein abundance is 0.95 ± 0.063 (concentration: 1mM); 0.87 ± 0.091 (concentration: 2mM); 0.879 ± 0.11 (concentration: 4mM); 0.873 ± 0.065 (concentration: 6mM); 0.821 ± 0.071 (concentration: 8mM); 0.851 ± 0.13 (concentration: 10mM).
As to CLPX (UniProt O76031), the NP40-soluble protein abundance was 0.957 ± 0.062 (concentration: 1mM); 0.969 ± 0.062 (concentration: 2mM); 0.955 ± 0.074 (concentration: 4mM); 0.909 ± 0.08 (concentration: 6mM); 0.886 ± 0.074 (concentration: 8mM); 0.923 ± 0.078 (concentration: 10mM).
As to UniProt Q12769|G3V198, the NP40-soluble protein abundance (concentration: 1mM) came to 1 ± 0.024; the NP40-soluble protein abundance (concentration: 2mM) is 0.9518 ± 0.0046; the NP40-soluble protein abundance (concentration: 4mM) came out at 0.9433 ± 0.006; the NP40-soluble protein abundance (concentration: 6mM) stood at 0.9621 ± 0.0016; the NP40-soluble protein abundance (concentration: 8mM) came to 0.99281 ± 0.00096; the NP40-soluble protein abundance (concentration: 10mM) came to 0.991 ± 0.019.
For the target LDHB (UniProt P07195), the NP40-soluble protein abundance by setting is: (concentration: 1mM) 1.01 ± 0.019; (concentration: 2mM) 0.92 ± 0.025; (concentration: 4mM) 0.947 ± 0.02; (concentration: 6mM) 0.973 ± 0.036; (concentration: 8mM) 0.969 ± 0.024; (concentration: 10mM) 0.943 ± 0.013.
